Experimental data: paper PMC4552634, “A New Set of Chemical Starting Points with Plasmodium falciparum Transmission-Blocking Potential for Antimalarial Drug Discovery” (PLoS ONE, 2015)
The campaign covered roughly 13,000 compounds. About 3,200 (25%) showed an effect of 50% or more. Some of the results follow.

tested on: P. falciparum stage V gametocytes; parameters: BacTiter-Glo ATP luminescence viability of purified stage V gametocytes in 384-well plates, per cent inhibition versus DMSO; conditions: 48 h, 5 µM; inhibitor

Row | SMILES | % Inhibition [%]
1 | NCc1ccc(CNCc2cccc(-c3ccc(-c4nc5ccccc5[nH]4)cc3)c2)cc1 [TCMDC-132815] | 106.4
2 | CN1CCC(N(Cc2ccc(-c3ccc(C(F)(F)F)cc3)cc2)C(=O)Cn2cc(Cc3cnn(C)c3)c(=O)nc2SCc2cccc(F)c2F)CC1 [TCMDC-141337] | 106.7
3 | CCCCCC1c2[nH]c3ccccc3c2CCN1C(=O)OCc1ccccc1 (stereo not drawn) [TCMDC-134554] | -7.791
4 | FC(F)(F)c1ccc2[nH]c(-c3ccc(-c4ccc(CN5CCN(c6cnccn6)CC5)cc4)s3)nc2c1.O=C(O)C(F)(F)F [TCMDC-132677] | 4.163
5 | CSc1nc2nc(C)c(Cc3cccc(F)c3)c(C)n2n1 [TCMDC-123765] | 1.864
6 | CC(=NNC(N)=O)C1=C(O)C(c2ccccc2)N(C2CCCCC2)C1=O (stereo not drawn) [TCMDC-131672] | -9.176
7 | CCCC1N=C(N)N=C(N)N1c1ccc(C)c(C)c1 (stereo not drawn) [TCMDC-131301] | 2.054
8 | COc1ccc(CNc2nccc3ccc(-c4ccc5nccn5c4)cc23)cc1 [TCMDC-133417] | -35.58
9 | O=S(=O)(c1ccc(OCc2ccc(Cl)cc2)cc1)c1cc2c(cc1O)CCN(C1CCC1)CC2 [TCMDC-135997] | 28.22
10 | O=C(NCC1CCN(Cc2ccsc2)C1)c1cc(-c2cccc(C(F)(F)F)c2)cs1.O=C(O)C(F)(F)F (stereo not drawn) [TCMDC-134478] | -49.55
11 | N=C1N=C(N)NC2(CCCCC2)N1OCC1CCCCC1 [TCMDC-131617] | -29.76
12 | O=C(Nc1ccc(C(=O)OCC(c2ccccc2)c2ccccc2)cc1)N[C@@H](Cc1ccc(O)cc1)C(=O)NC1CCN(Cc2ccc(O)cc2)C1 (stereo partly drawn) [TCMDC-135362] | 9.298
13 | COc1cccc(CCNCc2ccc(-c3cccc(CNC4CCCC4)c3)cc2)c1 [TCMDC-140493] | 66.56
14 | CCOC(=O)c1cnc2c(C(F)(F)F)cccc2c1Nc1ccc(O)cc1 [TCMDC-125649] | -55.53
15 | COc1ccc(Cc2c(C)nc3nc(N)nc(N)c3c2C)cc1OC [TCMDC-137649] | 1.878
16 | CC(C)(C)NC(=O)C(c1ccc(F)cc1)N(C(=O)c1ccc(CN2CCOCC2)o1)c1ccc(C2CCCCC2)cc1 (stereo not drawn) [TCMDC-125562] | -47.12
17 | CNC(=O)c1ccccc1Nc1cc(Nc2cc(OC)ccn2)ncc1Cl [TCMDC-135054] | -20.04
18 | Cc1ccc2nc(Cl)c3cc(C(=O)NCCCN4CCCC4)sc3c2c1 [TCMDC-125000] | 29.06
19 | CN(Cc1cccc(O)c1)C1CCN(c2cc(NC(=O)c3cccc(F)c3)ccn2)CC1 [TCMDC-134962] | -30.72
20 | COc1cccc(CNC[C@@H](O)[C@H](Cc2ccccc2)NC(=O)c2cc(C(C)C)cc(N3CCCC3=O)c2)c1 [TCMDC-134130] | 14.96
21 | Cc1c(-c2cccc(C(C)(C)NC3CCN(Cc4ccccc4)CC3)c2)cnc(N)c1C [TCMDC-138300] | 70.88
22 | Cc1cccc2nc(-c3ccc(-c4cccc(NC(=O)C(C)CN(C)C)c4)s3)[nH]c12 (stereo not drawn) [TCMDC-137116] | 33.05
23 | Cc1ccc(Nc2nc(N)c3ccccc3n2)cc1.Cl [TCMDC-123638] | 30.09

Row | SMILES | % Inhibition [%]
24 | COc1cc2c(Nc3ccc(NC(=O)c4ccccc4)cc3)ncnc2cc1OCCCN1CCOCC1 [TCMDC-125873] | -52.63
25 | COc1ccc2nccc(N3CCC(CCNCc4cc5c(cn4)OCCO5)CC3)c2n1 [TCMDC-133538] | 80.45
26 | COc1cc(NC(=O)Nc2cccc3ccccc23)c(OC)cc1Cl [TCMDC-123751] | 9.254
27 | CN1CCN(c2ccc(Nc3nccc(-c4cnn5ncccc45)n3)cc2Cl)CC1 [TCMDC-138688] | 55.04
28 | COc1ccccc1-n1c(SCC(=O)c2ccc3c(c2)CC(=O)N3C)nnc1-c1cccs1 [TCMDC-124819] | 56.33
29 | CN(C)CCN(Cc1ccc(-c2ccc(CNCCc3ccccc3)cc2)nc1)C(=O)CCC1CCCC1 [TCMDC-141402] | 63.7
30 | CC(C)(C)c1ccc(CNC(=O)c2ccc(-c3nc4ccc(C(C)(C)C)cc4[nH]3)cc2)cc1 [TCMDC-140455] | 76.42
31 | COc1cccc(OC2CCN(C(=O)c3ccc(-c4ccc(N5CCCC5=O)cc4C)cc3)CC2)c1 [TCMDC-136524] | 29.3
32 | Cc1cc(NCCCCCCNc2cc(C)nc3c(C)cccc23)c2cccc(C)c2n1 [TCMDC-125702] | 114
33 | O=c1cc(-c2ccc3ccccc3c2)[nH]c2ccccc12 [TCMDC-138937] | 4.967
34 | O=C(Nc1cccc(F)c1)NC1CCN(c2ccnc3cc(Cl)ccc23)CC1 [TCMDC-133569] | -8.116
35 | CCOc1c(CNCCCCCCNCc2ccc3ccccc3c2OCC)ccc2ccccc12 [TCMDC-137942] | 73.68
36 | CN1CCN(c2cc3c(cc2Cl)CCN3C(=O)Cc2ccc(Cl)c(NC(=O)Nc3cccc([N+](=O)[O-])c3)c2)CC1 [TCMDC-139473] | -0.749
37 | CCNc1cc(C(=O)N[C@@H](Cc2ccccc2)[C@H](O)CNC2CCC(F)(F)CC2)c(F)c(N2CCCCS2(=O)=O)c1 [TCMDC-135448] | 35.59
38 | COc1ccc2ncc(F)c(CCN3CCC(CNC(=O)C(=O)c4c[nH]c5ccccc45)CC3)c2n1 [TCMDC-135874] | 3.215
39 | CN1CCC(Oc2ccc(CN3CC[C@H](NC(=O)c4cc(F)cc(F)c4)C3)c3ccccc23)C1 (stereo partly drawn) [TCMDC-135275] | 57.07
40 | CN1CCN(CCCN(Cc2cccc(-c3cccc(CNC4CCCC4)c3)c2)C(=O)CCC2CCCC2)CC1 [TCMDC-140555] | 119.1
41 | Cc1cccc(NC(=O)NC2CCN(CCCCCNC(=O)/C=C/c3ccc(Cl)c(Cl)c3)CC2)c1 [TCMDC-135702] | -17.93
42 | COc1ccc(CCNCCCCCCNCCc2ccc(Cl)cc2)c(Cl)c1OC [TCMDC-131272] | 114.1
43 | CS(=O)(=O)Nc1ccc(-c2cnc3[nH]cc(-c4ccc(C(=O)O)cc4)c3c2)cc1 [TCMDC-136306] | 30.86
44 | CC(C)CC(=O)N1CCNC[C@@H]1C(=O)NC1CC1 [TCMDC-141241] | 28.73
45 | NC(N)=NC(=O)Nc1cc(Cl)c(F)c(Cl)c1 [TCMDC-137512] | -14.8
46 | COc1ccc(CNCc2ccc(-c3ccc(-c4nc5cccc(C)c5[nH]4)cc3)cc2)cc1.O=C(O)C(F)(F)F [TCMDC-132720] | -4.275

Row | SMILES | % Inhibition [%]
47 | CC(C)(CNCc1ccc(C(F)(F)F)cc1)c1nc(-c2ccc(Cl)c(O)c2)c(-c2ccncc2)[nH]1 [TCMDC-140689] | 22.22
48 | CC(C)CN1CCC(COc2ccc3ncn(-c4cc(O[C@H](C)c5ccccc5C(F)(F)F)c(C(N)=O)s4)c3c2)CC1 [TCMDC-135856] | 86.18
49 | COc1ccc(Nc2nc(C)cc(NC3CCCC3)n2)cc1 [TCMDC-133465] | 24.25
50 | COc1ccc(-c2cnc(N)c(-c3ccc(O)c(OC)c3)c2)cn1 [TCMDC-133350] | 11.39
51 | CCc1cn(C)c2c(N3CCCC3=O)cc(C(=O)N[C@@H](Cc3ccccc3)[C@H](O)CNC(C)(C)c3cccc(OC)c3)cc12 [TCMDC-135196] | 90.21
52 | COc1ccc2nccc([C@@H](O)CN3CCC(NCc4nc5c(cc4F)SCC(=O)N5)C(F)C3)c2c1 (stereo partly drawn) [TCMDC-141681] | -15.96
53 | Oc1ccc(CC2CCCN(c3nc(NCCCOc4ccccc4-c4ccccc4)nc(N4CCNCC4)n3)C2)cc1 (stereo not drawn) [TCMDC-134279] | 106
54 | Cc1cc(S(=O)(=O)N2CCCCC(c3ccc(C(F)(F)F)cc3)=N2)c(Cl)cc1Cl [TCMDC-134540] | -43.69
55 | Oc1ccc(CCCNc2nc(NCc3cccc4ccccc34)nc(N3CCCNCC3)n2)cc1 [TCMDC-133445] | -39.91
56 | CCN(CC)CCCC(C)Nc1ccnc2cc(Cl)ccc12 (stereo not drawn) [TCMDC-123988] | 8.457
57 | Cc1cc2ccc(/C=C/C(=O)NC3CCC(CCN4CCc5ccc(C#N)cc5CC4)CC3)cc2[nH]1 (stereo not drawn) [TCMDC-139668] | -29.35
58 | COc1cc(F)c2ncc(Cl)c(CCN3CCC(NCc4ccc5c(n4)NC(=O)CO5)CC3)c2c1 [TCMDC-135621] | -16.17
59 | O=C(NCCCCCN1CCC(c2c[nH]c3ccccc23)CC1)Nc1ccc(Cl)cc1Cl [TCMDC-139166] | -62.24
60 | COc1ccc2nccc([C@@H](O)CN3CCC(NC(=O)c4[nH]c5ccccc5c4-c4ccccc4)CC3)c2c1 [TCMDC-141034] | -42.03
61 | COC(=O)c1ccc(CC(C)NCC(O)c2cccc(Cl)c2Cl)cc1 (stereo not drawn) [TCMDC-131483] | 20.31
62 | O=C1CSc2ccc(CNC3CCN(CCc4c(Cl)cnc5ccc(F)cc45)CC3)nc2N1 [TCMDC-141960] | 55.74
63 | CC(=O)N(C)c1cccc(C(=O)Nc2ccc(-c3cccc(-c4nc5c(C)cccc5[nH]4)c3)cc2)c1 [TCMDC-137072] | -29.92
64 | CCCCNC[C@@H](O)[C@H](Cc1ccccc1)NC(=O)c1cc(NCC)cc(N2CCCCS2(=O)=O)c1 [TCMDC-135177] | 4.465
65 | CC(C)(Cc1ccc(Cl)cc1)NCCCCCCNCCc1ccc(O)c(O)c1 [TCMDC-131277] | 114.6
66 | CCOC(=O)c1cncc(/C=C/c2cc(C)cnc2N)c1 [TCMDC-134321] | 18.35
67 | Cn1cnc2c(Nc3ccncc3)nc(-c3ccc4c(c3)OCO4)nc21 [TCMDC-141274] | 36.93
68 | CCN(CCCN1CCCCC1)c1cc(C)nc(Nc2ccc(C)c(Cl)c2)n1 [TCMDC-132438] | -8.632
69 | c1cncc(NCc2ccc(-c3cc4ccncc4cc3OC3CCNCC3)s2)c1 [TCMDC-134161] | 28.32
